# Records with an inconclusive call do not appear. Values without a mark were called inactive. Activity calls are given as the source filed them. Calls come from the whole dose curve.
# Test: p53 small molecule agonists, cell-based qHTS assay with rat liver microsomes (AID 1963578)
# Conditions: HCT-116 p53RE-bla, beta-lactamase ratio, 16 h; series mostly up to 66 µM; activation: at the top concentration
# Source text: U.S. Tox21 Program National Center for Advancing Translational Sciences [NCATS] Division of Preclinical Innovation [DPI] U.S. Environmental Protection Agency [EPA] National Institutes of Environmental Health Sciences [NIEHS] National Toxicology Program [NTP] U.S. Food and Drug Administration [FDA] Tox21 Assay Overview: p53, a tumor suppressor protein, is activated following cellular insult, including DNA damage and other cellular stresses. The activation of p53 regulates cell fate by inducing DNA repair, cell cycle arrest, apoptosis, or cellular senescence. The activation of p53, therefore, is a good indicator of DNA damage and other cellular stresses. […] The activation of the reporter gene under culture conditions can be detected by fluorescence intensity. This cell line was used to screen the Tox21 10K compound library in the condition of presence of rat liver microsomes and to identify agonists that activate the p53 signaling pathway after in vitro metabolic activation (Ooka et al., Archive of Toxicology 96:1975-1987, 2022).
# Tox21 Assay Protocol Summary: The p53RE-bla cells were dispensed at 4,000cells/3ul/well in 1536-well black-clear bottom plates. After the assay plates were incubated at 37 C, 5% CO2 incubator for 5 hours, 23 nL of compounds dissolved in DMSO, positive controls or DMSO only was transferred to the assay plate. Following compound addition, 3 uL of rat liver microsomes (Molecular Toxicology, Boone, NC) at final concentration of 0.5 mg/mL and 1uL of Beta-Nicotinamide adenine dinucleotide 2-phosphate (NADPH) at final concentration of 0.5 mg/mL were transferred to the assay plate. The plates were incubated at 37 C for 16 hours. 1 uL of LiveBLAzer detection mixture was added to each well and the plates were incubated at room temperature in the dark for 2 h.
# % is set by controls: 0 for no effect and ±100 for the full control effect.
Compound,activation,Potency
O=C(N/N=C/c1ccc([N+](=O)[O-])o1)c1cc([N+](=O)[O-])cc([N+](=O)[O-])c1O,-0.629% [at 30.3 µM],–
C=C(Cl)Cl,-0.975%,–
CC(O)(CS(=O)(=O)c1ccc(F)cc1)C(=O)Nc1ccc(C#N)c(C(F)(F)F)c1 (stereo not given),0.394% [at 30.3 µM],–
C[C@]12CC[C@H]3[C@@H](CCC4=CC(=O)CC[C@@H]43)[C@@H]1CC[C@@H]2OC(=O)CCC1CCCCC1,11.5% [at 30.3 µM],–
CC[C@]1(O)CC[C@H]2[C@@H]3CCC4=CCCC[C@@H]4[C@H]3CC[C@@]21C,0.216% [at 30.3 µM],–
COC1=CC(=O)O[C@@H](CCc2ccccc2)C1,-2.58%,–
CC(C)Oc1cccc(NC(=O)c2ccccc2C(F)(F)F)c1,4.66%,–
BrCCCCCCBr,1.95%,–
O=C(O)C(F)(F)C(F)(F)C(F)(F)C(F)(F)C(F)(F)F,-0.465%,–
CCCCCCC(=O)CCCCCC/C=C/C[C@@H](O)[C@H](O)[C@@](N)(CO)C(=O)O,0.608% [at 13.6 µM],–
CCOC(=O)C(Cl)Cc1cc(-n2nc(C)n(C(F)F)c2=O)c(F)cc1Cl (stereo not given),1.22%,–
[Cl][Hg][c]1ccccc1,0.0652%,–
CNNC,2.51%,–
CCCCCCCCCCCCN(C)C,-0.255%,–
COC(=O)C(C)N(C(=O)Cc1ccccc1)c1c(C)cccc1C (stereo not given),1.29%,–
O=C1C[C@@H]2OCC=C3CN4CC[C@]56c7ccccc7N1[C@H]5[C@H]2[C@H]3C[C@H]46,2.45% [at 30.3 µM],–
Clc1ccc(C(Cl)(Cl)Cl)cc1Cl,0.474%,–
S=C=Nc1cccc2ccccc12,-2.19%,–
O=C(NC(=O)c1c(F)cccc1F)Nc1ccc(Oc2ccc(C(F)(F)F)cc2Cl)cc1F,3.38%,–
CS(=O)(=O)c1ccc(C(=O)C2C(=O)CCCC2=O)c(Cl)c1COCC(F)(F)F,-1.43%,–

Compound,activation,Potency
CCN(CC)C(=O)N[C@@H]1C=C2c3cccc4[nH]cc(c34)C[C@@H]2N(C)C1,-3.39% [at 30.3 µM],–
CCOc1cc(Oc2ccc(C(F)(F)F)cc2Cl)ccc1[N+](=O)[O-],–,inactive
COc1cnc(OC)n2nc(NS(=O)(=O)c3c(OCC(F)F)cccc3C(F)(F)F)nc12,-0.462%,–
Cc1cc(C2CC2)nc(Nc2ccccc2)n1,-9.36%,–
ClC(Cl)=C(c1ccc(Cl)cc1)c1ccccc1Cl,0.156%,–
CN(C)c1ccc(N)cc1,-2.04%,–
O=C1CC[C@@]2(O)[C@H]3Cc4ccc(O)c5c4[C@@]2(CCN3CC2CC2)[C@H]1O5,1.63% [at 30.3 µM],–
COC(=O)N(OC)c1ccccc1COc1ccn(-c2ccc(Cl)cc2)n1,13.4%,–
C[C@]12C=CC(=O)C=C1CC[C@@H]1[C@@H]2CC[C@@]2(C)[C@H]1CC[C@]2(C)O,-1.62% [at 30.3 µM],–
CCCCC(=O)Cl,2.05%,–
C[C@H]1[C@@H]2Cc3ccc(O)cc3[C@@]1(C)CCN2C,0.351% [at 173 µM],–
CC(C)(C)c1ccc(CSc2cnn(C(C)(C)C)c(=O)c2Cl)cc1,0.287%,–
COC(=O)C1(O)c2ccccc2-c2ccccc21,-0.309%,–
CS(=O)(=O)c1ccc(C(=O)C2C(=O)CCCC2=O)c([N+](=O)[O-])c1,0.0982%,–
O=C(CBr)OCc1ccccc1,2.28%,–
CSSC,-1.85%,–
COC1=CC(=O)O[C@@H](/C=C/c2ccc3c(c2)OCO3)C1,-4.99%,–
COC12CC[C@@]3(C[C@@H]1C(C)(O)C(C)(C)C)[C@H]1Cc4ccc(O)c5c4[C@@]3(CCN1CC1CC1)[C@H]2O5 (stereo not given in full),-0.909%,–
C[C@@H](Oc1ccc(Cl)cc1Cl)C(=O)O,-2.03%,–
CCCCCCCCCCCCCN1CC(C)OC(C)C1 (stereo not given),0.141%,–

# — PubChem BioAssay (Tox21)
